# A selection: hits, their analogues and other compounds. The true share with any hit is near 19%.
# ELG1 repair inh = inhibitors of ELG1-dependent DNA repair in HEK293T cells; HEK293T ELG1-luciferase reporter, luminescence, 16 h; DNA damage induced by 5-fluorouridine; Potency, µM (highest dose often 46.1 µM), for the others: at the top dose activity change, negative = inhibition, most hits filed as inhibitors; 2.3% of 330,000 active; also: potency is read from the fitted curve at half-maximal effect; nearly all actives have a fitted effect of over 55% in size
#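 DMSO vehicle served as the neutral condition. Each well held 2,000 cells given 5-fluorouridine plus compound; after 16 hr at 37 °C/5% CO2, ONE-Glo was added and luciferase measured 30 min later.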
# DT40 TDP1 no CPT = qHTS for Inhibitors of human tyrosyl-DNA phosphodiesterase 1 (TDP1): qHTS in cells in absence of CPT. 15% of 420,000 active. DT40 Tdp1-/- hTDP1 cells, no CPT, ATP luminescence, 48 h. AID 686978, 2013. Potency, µM (doses to about 46.2 µM), for inactives: top-dose activity change, negative = growth inhibition, usual class: inhibitors; also: potency is read from the fitted curve at half-maximal effect; nearly all actives have a fitted effect of over 55% in size
#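 Camptothecin absent (DMSO only). Human TDP1-complemented DT40 knockout cells, 400 cells/well, 37 °C for minimum 48 hr; ATP measured via CellTiter-Glo, 30 min dark incubation, luminescence.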
# HT1080 IDH1KD tx = toxicity to HT-1080 IDH1 knockdown cells (counter line). HT-1080 IDH1 knockdown viability, ATP luminescence, 48 h. Potency, µM (highest dose often 46.1 µM), without a hit: at the highest dose activity, negative = toxicity, usual class: cytotoxic. 2% of 360,000 active. AID 686971;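 also: potency is read from the fitted curve at half-maximal effect; 0% = DMSO wells and -100% = cell-free medium wells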
#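 Assay cells: HT-1080 with IDH1 knockdown, 750 per well, RPMI/5% FBS. Exposure: 48 h at 37 °C following 2 h pre-incubation. Read: CellTiter-Glo luminescence; fitted concentration-response, curve class assigned.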
# HT1080NT lethal = kills 2HG-producing HT-1080-NT fibrosarcoma cells | HT-1080-NT fibrosarcoma viability, CellTiter-Glo ATP luminescence, 48 h | Potency, µM (top dose mostly 46.1 µM), inactives show at the top dose activity, negative = less viability, most hits filed as cytotoxic | 1.6% of 360,000 active;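 also: NT is the 2HG producing partner of a matched IDH1 knockdown line; potency is read from the fitted curve at half-maximal effect; 0% = DMSO-treated cells and -100% = media-only wells without cells; nearly all actives have a fitted effect of over 55% in size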
#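 Fibrosarcoma NT cells, 750 per well in 5% FBS RPMI, were exposed to compound for 48 hours. Viability: CellTiter-Glo luminescence.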
# DT40 TDP1 CPT = DT40-hTDP1 cell growth loss with CPT; chicken DT40 Tdp1-/-;hTDP1 cells + 20 nM CPT, ATP luminescence, 48 h; Potency, µM (titrated, usually from 46.2 µM), inactives show top-dose activity change, negative = growth inhibition, usual class: inhibitors; 12% of 420,000 active; AID 686979; also: potency is read from the fitted curve at half-maximal effect; nearly all actives have a fitted effect of over 55% in size
#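 Cell growth measured by CellTiter-Glo luminescence after a minimum 48 h, 37 C compound exposure with 20 nM CPT in Tdp1-knockout DT40 cells stably expressing hTDP1, seeded 400/well; qHTS titration format.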
# IL-1B inflam inh = blocks inflammasome-driven IL-1 beta release | activity change, % at 57.5 µM | THP-1 LPS/ATP IL-1B secretion, AlphaLISA, 16 h; active compounds read low | AID 743279 | 4.7% of 360,000 active; in the data active = activity change below about -50%; inconclusive = mostly about -30% to -49%
#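 Secreted IL-1B measured by AlphaLISA bead assay after 16 h compound exposure of THP-1 cells; compounds (final up to 57.5 uM) added 1 h before LPS (250 ng/mL) and ATP (1.25 mM) stimulation; lower signal means less secretion.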
# * hit, by the source's call; ? = inconclusive; . = no result given; [ ] = dose if it differs, or a comment. Unless noted, calls follow the shape of the dose curve; as a rule, active = well fitted curve in the direction sought with a large enough effect; inconclusive = small, poorly fitted or top-dose-only effect, or another doubt; inactive = no such curve, though single readings can be large; an effect the other way counts as inactive or inconclusive. Unless noted, % is scaled to controls: 0 for no effect and ±100 for the full control effect.
SMILES,ELG1 repair inh,DT40 TDP1 no CPT,HT1080 IDH1KD tx,HT1080NT lethal,DT40 TDP1 CPT,IL-1B inflam inh
Cc1cc(S(=O)(=O)Nc2ccc(C(=O)NCCCN3CCCC3=O)cc2)ccc1F,9.8%,-1.8%,-5.1%,0.8%,3.9%,9.7
CCC(C)(C)C1CCC2(CC1)NC(=O)N(CC(=O)Nc1nc(-c3ccc(C)cc3)cs1)C2=O (stereo not drawn),?,7.31µM*,4.2%,-0.3%,?,15.6
NC(COCc1ccccc1)c1csc(Nc2ccc(S(N)(=O)=O)cc2)n1 (stereo not drawn),.,?,-4.8%,-15.5%,?,-10.3
COc1ccc(-c2cc(C(=O)Nc3c(C)nn(Cc4ccccc4Cl)c3C)no2)cc1,3.3%,-21.6%,-21.3%,1.6%[9.24 µM],-25.0%,-11.3
O=C(N/N=C/c1ccc([N+](=O)[O-])cc1)c1ccccc1OCc1ccccc1,?,?,-10.2%,-13.4%,-15.4%,21.1
CCCNC(=O)c1cc(C2CCCCN2C(=O)c2ccc(C(C)C)cc2)on1 (stereo not drawn),.,10.3µM*,13.8%,-2.9%,20.6µM*,-9.2
Cc1ccc(N(CC(=O)N2CCN(c3ccccc3F)CC2)S(=O)(=O)c2c(C)noc2C)cc1,4.9%,?,5.8%,5.8%,20.6µM*,-6.5
O=C(Nc1nc2n(n1)C(c1ccccc1)C=C(c1ccccc1)N2)c1ccccc1 (stereo not drawn),.,18.4µM*,.,.,16.4µM*,.
Cc1nc2ccc(NC(=S)NCc3ccccc3)cc2nc1C,?,-27.8%,-14.5%,7.4%,-26.0%,8.6
COc1ccc(Cn2c(SCc3ccc(C)cc3)nc3cc(OC)c(OC)cc3c2=N)cc1Cl,?,2.31µM*,23.1µM*,20.6µM*,4.11µM*,-121.4*
CCC(C)Nc1nc(-c2cccc(OC)c2O)nc2ccccc12 (stereo not drawn),17.8%,?,?,?,?,-73.7*
Cc1cc(C(=O)NNC(=O)CCCOc2ccccc2)c(C)o1,25.9%,0.5%,0.4%,4.1%,8.4%,11.7
CN(CC(=O)Nc1cc(C(F)(F)F)ccc1-n1cncn1)Cc1nc2ccccc2c(=O)[nH]1,.,-22.8%,-3.0%,2.0%,-29.0%,-11.8
CCN(c1ccccc1)C(CNS(=O)(=O)c1ccccc1)c1ccccc1 (stereo not drawn),.,?,.,.,18.4µM*,.
COc1cc(/C=N/Nc2nc(C)cc(=O)[nH]2)ccc1OC(=O)c1cccnc1,?,?,0.2%,-6.4%,-9.3%,0.8
O=C(NCc1ccccc1Cl)[C@H]1CCCN1C(=O)[C@H]1CCCN1C(=O)c1ccc(Cl)cc1,.,?,1.8%,11.6%,?,1.0
CCN(CCCNC(=O)c1nn(-c2ccc(OC)cc2)c(=O)c2c1c1ccccc1n2C)c1ccccc1,.,-19.6%,.,.,-22.9%,.
CCC12CN3CC(CC)(CN(C1)C3c1c(O)ccc3ccccc13)C2=O (stereo not drawn),-1.8%,-5.6%,-1.2%,-2.3%,-3.1%,18.0
O=C(NCc1ccccc1Cl)C1CCCN(S(=O)(=O)c2cccc3nonc23)C1 (stereo not drawn),0.8%,-27.1%,-12.2%,-10.3%,8.5%,16.1
CCc1ccccc1N=C1S/C(=C/c2ccccc2OCC(=O)N2CCOCC2)C(=O)N1C,?,?,?,?,?,-71.7*
Cc1c(Cl)cccc1-c1ccc(CNCCSc2nnnn2-c2ccccc2)o1,.,-0.1%,.,.,-5.1%,.
O=C(NCc1ccccc1)C1CCCN(C(=O)NCc2ccccc2)C1 (stereo not drawn),?,4.4%,7.5%,1.6%,1.46µM*,2.4
COc1ccc(S(=O)(=O)N(C)C[C@H]2Oc3ccc(NC(=O)NC4CCCCC4)cc3C(=O)N([C@H](C)CO)C[C@@H]2C)cc1,-9.8%,?,-0.2%,-6.9%,?,?
Cc1ccc(-c2nnn(CC(=O)N(Cc3ccccc3)C(C(=O)NC(C)(C)C)c3ccncc3)n2)o1 (stereo not drawn),-4.2%,-0.1%,-21.5%,28.2%,2.0%,-1.4
